{"source": "PubChem BioAssay (EPA / NIEHS)", "note": "A structure can be active in one record and inactive in another. The source made the active and inactive calls. How the source made its calls: active means hit-call score of the fitted dose curve at least 0.9, where 1 is the maximum; inactive means score below 0.9."}
{"read-out": "CD40, CD40 (gene 958)", "test": "BSK_SAg_CD40: BioMAP Diversity Plus: SAg Assay for CD40 Biomarker Activity (AID 2283088)", "details": "primary human HUVEC with PBMC; actives raise or lower the signal", "procedure": "BSK_SAg is a cell-based, multiplexed-readout assay that uses umbilical vein endothelium and peripheral blood mononuclear cells, a human vascular primary cell co-culture, with measurements taken at 24 hours after chemical dosing in a 96-well plate.BSK_SAg_CD40 is one of 10 assay component(s) measured or calculated from the BSK_SAg assay. It is designed to make measurements of enzyme-linked immunosorbent assay, a form of binding reporter, as detected with fluorescence intensity signals by Enzyme-linked immunosorbent assay technology.Data from the assay component BSK_SAg_CD40 was analyzed into 1 assay endpoint. This assay endpoint, BSK_SAg_CD40, was analyzed with bidirectional fitting relative to DMSO as the negative control and baseline of activity. Using a type of binding reporter, gain or loss-of-signal activity can be used to understand changes in the signaling as they relate to the gene CD40. Furthermore, this assay endpoint can be referred to as a primary readout, because this assay has produced multiple assay endpoints where this one serves a signaling function. To generalize the intended target to other relatable targets, this assay endpoint is annotated to the cytokine intended target family, where the subfamily is inflammatory factor.\nThe levels of cell surface (or secreted, indicated by the prefix \"s\") biomarker endpoints were measured by ELISA. Overt cytotoxicity to cells in confluent adherent cultures (all systems other than the BT system) was assessed by measuring total protein levels using sulforhodamine B (SRB) staining in parallel cultures at the time of biomarker measurements, indicated as SRB endpoints. For proliferation assays for adherent cell types, individual cell types are cultured at sub-confluence and relative cell numbers quantified by SRB staining at time points optimized for each system (48 h: 3C and CASM3C systems; 72 h: BT and HDF3CGF systems; 96 h: SAg system). SRB was performed by staining cells with 0.1% SRB after fixation with 10% TCA and reading wells at 560 nm.Viability and proliferation of PBMC (T cells) was quantified by Alamar Blue reduction for the SAg and BT systems. For PBMC viability (referred to as PBMC Cytotoxicity within the assay endpoint names), cells were plated (75,000/well in a 96-well plate) and then chemical samples added for 1 h before addition of activators, SEB and TSST-1 (20 ng/mL final concentration each). Cells were incubated for 90 h. Then, Alamar Blue (20 uL/well) (Invitrogen, Cat DAL1100) was added for 6 h, and the plates were read with a fluorescence microplate reader at 546/580 nm (excitation/emission). For PBMC proliferation, cells were plated and activated as above but incubated for only 16 h prior to addition of Alamar Blue. Plates were read after 6 h."}
{"compound": "Cc1cccc(N)c1", "outcome": "inactive"}
{"compound": "OCC(F)(F)OC(F)(F)C(F)(F)OC(F)(F)C(F)(F)OC(F)(F)F", "outcome": "inactive", "AC50": "41.6 µM (active)"}
{"compound": "ClC1=C(Cl)C2(Cl)C3C(Cl)C(Cl)CC3C1(Cl)C2(Cl)Cl", "note": "(stereo not given)", "AC50": "24.4 µM (active)"}
{"compound": "c1ccc2c(c1)Nc1ccccc1S2", "AC50": "26.8 µM (active)"}
{"compound": "CC(Cl)(Cl)C(=O)O", "outcome": "inactive"}
{"compound": "COC(=O)C(F)(F)C(F)(F)OC(F)(C(F)(F)F)C(F)(F)OC(F)=C(F)F", "note": "(stereo not given)", "outcome": "inactive"}
{"compound": "Nc1ccc2ccccc2c1", "outcome": "inactive"}
{"compound": "Nc1ccc([N+](=O)[O-])cc1Cl", "outcome": "inactive"}
{"compound": "CCCCN(CCCC)N=O", "outcome": "inactive"}
{"compound": "CCNc1nc(Cl)nc(NC(C)(C)C)n1", "AC50": "20 µM (active)"}
{"compound": "ClC(Cl)=C(c1ccc(Cl)cc1)c1ccccc1Cl", "AC50": "20 µM (active)"}
{"compound": "CCOc1ccc(C(C)(C)COCc2cccc(Oc3ccccc3)c2)cc1", "outcome": "inactive"}
{"compound": "Nc1ccc(Cl)cc1", "outcome": "inactive"}
{"compound": "CC(C)(C)c1ccccc1OP(=O)(Oc1ccccc1)Oc1ccccc1", "AC50": "28.3 µM (active)"}
{"compound": "ClC(Cl)(Cl)c1ccccc1", "outcome": "inactive"}
{"compound": "N#Cc1c(-c2ccc(Cl)cc2)[nH]c(C(F)(F)F)c1Br", "AC50": "0.34 µM (active)"}
{"compound": "CCOS(=O)(=O)OCC", "outcome": "inactive"}
{"compound": "c1ccc2c(c1)sc1ccccc12", "outcome": "inactive"}
{"compound": "CCCCCCCc1ccc(O)cc1", "AC50": "35.6 µM (active)"}
{"compound": "CC(Cc1ccc(OCC(=O)O)cc1)NCC(O)c1csc(C(F)(F)F)n1", "note": "(stereo not given)", "outcome": "inactive"}
{"compound": "Cc1ccc([N+](=O)[O-])cc1C", "outcome": "inactive"}
{"compound": "COP(=O)(CCC(=O)NCO)OC", "outcome": "inactive"}
{"compound": "O=C(O)C(F)(F)OC(F)(F)C(F)(F)OC(F)(F)C(=O)O", "outcome": "inactive"}
{"compound": "O=P(OCC(Br)CBr)(OCC(Br)CBr)OCC(Br)CBr", "note": "(stereo not given)", "outcome": "inactive"}
{"compound": "Nc1cc2c3c(c1)C(c1ccccc1)=N[C@@H](NC(=O)c1cccnc1)C(=O)N3CC2", "AC50": "3.97 µM (active)"}
{"compound": "CCC1(c2ccccc2)C(=O)N=C(O)NC1=O", "note": "(stereo not given)", "outcome": "inactive"}
{"compound": "O=C(O)C(Cl)Cl", "outcome": "inactive"}
{"compound": "O=S(=O)(F)C(F)(F)C(F)(F)C(F)(F)C(F)(F)C(F)(F)C(F)(F)C(F)(F)C(F)(F)F", "outcome": "inactive"}
{"compound": "Cc1ccc(N)cc1N", "outcome": "inactive"}
{"compound": "COCCOCCO", "outcome": "inactive"}
{"compound": "CCOC(=O)c1ccccc1C(=O)OCC", "outcome": "inactive"}
{"compound": "CCCCOCCOP(=O)(OCCOCCCC)OCCOCCCC", "outcome": "inactive"}
{"compound": "CCOP(=S)(OCC)SCSCC", "outcome": "inactive"}
{"compound": "C=CC(=O)OCC(CC)(COC(=O)C=C)COC(=O)C=C", "AC50": "2.12 µM (active)"}
{"compound": "O=P1(N(CCCl)CCCl)NCCCO1", "note": "(stereo not given)", "outcome": "inactive"}
{"compound": "Cc1c([N+](=O)[O-])cc2c(c1[N+](=O)[O-])C(C)(C)CC2(C)C", "outcome": "inactive"}
{"compound": "N#Cc1cc([N+](=O)[O-])ccc1N", "outcome": "inactive"}
{"compound": "O=C(O)C1C(C(=O)O)C2(Cl)C(Cl)=C(Cl)C1(Cl)C2(Cl)Cl", "note": "(stereo not given)", "outcome": "inactive"}
{"compound": "CCOP(=S)(OCC)SCSc1ccc(Cl)cc1", "AC50": "9.34 µM (active)"}
